Results reported in PubChem BioAssay AID602142 (NMMLSC, 2011).
“And” between values parts separate entries of the source, which are not always exact repeats. Identical values can stand only once. The list shows a part of the results. Unmarked numbers belong to inactive results. How the calls were made is not given here.

Biological target: Lethal factor (Bacillus anthracis) (UniProt P15917)
Experiment: Bacillus anthracis LF protease inhibitors, confirmation, biochemical, multiplex microsphere, cherry pick 1 (AID 602142)
Settings: multiplex microsphere protease cleavage assay, at 10 µM, stronger effect = higher value

Chain of Lethal factor (Bacillus anthracis) (P15917 whole entry, looked up): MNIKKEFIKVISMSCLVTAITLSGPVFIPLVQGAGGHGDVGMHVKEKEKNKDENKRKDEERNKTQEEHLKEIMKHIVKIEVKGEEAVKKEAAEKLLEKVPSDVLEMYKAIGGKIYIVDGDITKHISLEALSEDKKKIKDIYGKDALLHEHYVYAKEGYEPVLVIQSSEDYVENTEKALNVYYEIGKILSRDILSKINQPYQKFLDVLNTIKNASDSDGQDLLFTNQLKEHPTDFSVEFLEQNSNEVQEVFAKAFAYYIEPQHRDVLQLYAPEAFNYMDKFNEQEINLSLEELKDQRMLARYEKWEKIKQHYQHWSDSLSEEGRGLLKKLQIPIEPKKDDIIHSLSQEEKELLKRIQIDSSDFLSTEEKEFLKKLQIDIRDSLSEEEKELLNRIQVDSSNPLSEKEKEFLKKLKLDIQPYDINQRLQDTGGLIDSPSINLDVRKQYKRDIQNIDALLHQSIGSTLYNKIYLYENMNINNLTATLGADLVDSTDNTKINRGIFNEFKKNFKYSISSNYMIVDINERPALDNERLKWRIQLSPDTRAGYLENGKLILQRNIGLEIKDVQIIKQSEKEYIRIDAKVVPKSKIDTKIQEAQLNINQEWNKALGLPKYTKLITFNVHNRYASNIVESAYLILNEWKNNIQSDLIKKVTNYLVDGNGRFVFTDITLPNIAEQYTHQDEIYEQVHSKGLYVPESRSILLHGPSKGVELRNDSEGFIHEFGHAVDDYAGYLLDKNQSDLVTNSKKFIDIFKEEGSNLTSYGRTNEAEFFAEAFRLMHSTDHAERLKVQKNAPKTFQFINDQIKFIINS

Question: How did the inhibition turn out when `COc1ccc(C(=O)Nc2nc(-c3ccc(OC)cc3)c(-c3ccc([N+](=O)[O-])cc3)s2)cc1` was run?
Answer: 15.9%

Question: `Brc1ccc2ncnc(NCc3cccnc3)c2c1` was tested. Which inhibition did it give?
Answer: -1.9%

Question: For `CN(C(=O)c1ccccn1)c1nnc(-c2ccccn2)s1`, which inhibition is on record?
Answer: -4.3%

Question: How did the inhibition turn out when `CCOc1ccc(NC(=O)CC(Cc2ccc(Cl)cc2)C(=O)O)cc1` (configuration not stated) was run?
Answer: 2.3%

Question: How did the inhibition turn out when `O=S(=O)(NC1CCCCC1N1CCC(O)CC1)c1ccc(Cl)cc1` (configuration not stated) was run?
Answer: -1.6%

Question: `Cc1ccc2[nH]cc(CCNC(=O)C3CCCCC3)c2c1` was tested. Which inhibition did it give?
Answer: 3.7%

Question: For `Cc1ccc(-c2nc(-c3cccnc3)sc2CC(=O)Nc2ccc(C)c(Cl)c2)cc1`, which inhibition is on record?
Answer: 1.7%

Question: Which inhibition does the source give for `COCc1cc(=O)[nH]c(SC)n1` here?
Answer: -4.9%

Question: How did the inhibition turn out when `COc1cc(C(=O)NCc2ccc3c(c2)cc(C)n3C)cc(OC)c1OC` was run?
Answer: -4%

Question: With `Cc1ccccc1NC(=O)c1cc(S(=O)(=O)Nc2cccc(C(=O)O)c2)ccc1Cl` as the compound, how does the inhibition read?
Answer: -0.5%

Question: For `CCCN1C2CCCC1CC(NC(=O)c1cccc(OC)c1)C2` (configuration not stated), which inhibition is on record?
Answer: 3.1%

Question: `COc1ccccc1CNC(=O)C1Cc2ccccc2C(=O)O1` (configuration not stated) was tested. Which inhibition did it give?
Answer: 1.5%

Question: For `O=C(O)c1cc(S(=O)(=O)NC2CCCc3ccccc32)ccc1O` (configuration not stated), which inhibition is on record?
Answer: 1.4%

Question: How did the inhibition turn out when `CC(=O)c1cccc(NC(=O)N2CCCC2C(=O)NCCc2ccccc2)c1` (configuration not stated) was run?
Answer: 4.9%

Question: How did the inhibition turn out when `Cc1cccc2cc3c(N)c(C(=O)N4CCCc5ccccc54)sc3nc12` was run?
Answer: 13.6%

Question: How did the inhibition turn out when `COc1ccc(NS(=O)(=O)c2cc(C(=O)Nc3ccccc3C(=O)O)ccc2C)cc1` was run?
Answer: -2.7%

Question: Which inhibition does the source give for `COc1ccc(C2CC(c3cccs3)=NN2c2nc(C)c(C(C)=O)s2)cc1OC` (configuration not stated) here?
Answer: 10.5% and 15.1%

Question: How did the inhibition turn out when `COC(=O)CN(c1nc(C)c(Cl)c(OC)n1)S(=O)(=O)c1ccc(C)cc1` was run?
Answer: 2.2%

Question: How did the inhibition turn out when `CC1CCN(C(=O)c2ccc(S(=O)(=O)Cc3cc(F)ccc3F)c([N+](=O)[O-])c2)CC1` was run?
Answer: 1.6%

Question: Which inhibition does the source give for `CCOc1nnc(C)c2c(C)n(-c3cccc(Cl)c3)nc12` here?
Answer: 3.5%

Question: How did the inhibition turn out when `COc1ccc(N(CC(=O)NCCSCc2cccc(Cl)c2)S(C)(=O)=O)cc1` was run?
Answer: -1.8%

Question: Which inhibition does the source give for `COc1cc2cc(CN(CCN3CCCC3)C(=O)Nc3ccccc3Cl)c(=O)[nH]c2cc1OC` here?
Answer: -0.1%
